Target: T1, GST-NTL8 NAC domain (Arabidopsis thaliana, UniProt Q9XIN7 14-156)
T1 sequence: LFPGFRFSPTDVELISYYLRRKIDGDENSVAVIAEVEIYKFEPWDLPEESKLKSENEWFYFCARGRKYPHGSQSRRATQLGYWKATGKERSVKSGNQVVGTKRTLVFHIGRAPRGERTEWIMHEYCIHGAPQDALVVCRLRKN
Test: universal protein binding microarray (PBM); transcription factors of Arabidopsis thaliana; high values mean tight binding
Settings: protein: recombinant; tags: GST; chain copies: 2; dsDNA, one strand shown
Procedure, shortened: (§1)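 For zinc-finger proteins, zinc acetate was added while GST-tagged NAC-domain, full-length or DNA-binding-domain proteins were induced in cells. Purification used glutathione–Sepharose 4B, and quantification used A280 or anti-GST western blot. Custom all-10-mer Agilent 4 × 180K arrays, made double-stranded by primer extension, each received a protein at 200 to 500 nM final in duplicate. Scoring covered gapped and ungapped 8-mers, with binding given as the normalised enrichment score (E-score).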

Row | Sequence | binding signal
1 | AAATTGAC | 0.0641 E-score
2 | ACTAAGTA | 0.116 E-score
3 | ACGCAAGA | 0.128 E-score
4 | AGACGCAA | 0.107 E-score
5 | ACGTAAGT | 0.125 E-score
6 | TTACGTAA | 0.411 E-score
7 | AATTACGT | 0.205 E-score
8 | CACGCAAG | 0.155 E-score
9 | TTACGGAA | 0.128 E-score
10 | ACGTAAAA | 0.0957 E-score
11 | ACGTAAAG | 0.0757 E-score
12 | GACGTAAC | 0.204 E-score
13 | CTTACCCC | 0.405 E-score
14 | TCACGCAA | 0.177 E-score
15 | CACGAAAG | 0.121 E-score

Target: T2, GST-SND1(1-203) (Arabidopsis thaliana, UniProt Q9LPI7 1-203)
T2 sequence: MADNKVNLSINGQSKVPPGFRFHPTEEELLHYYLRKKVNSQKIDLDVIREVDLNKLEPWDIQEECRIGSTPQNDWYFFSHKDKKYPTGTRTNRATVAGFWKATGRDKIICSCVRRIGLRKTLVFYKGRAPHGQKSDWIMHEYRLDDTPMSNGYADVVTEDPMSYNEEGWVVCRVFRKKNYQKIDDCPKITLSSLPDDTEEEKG
Test: as above
Settings: protein: recombinant; tags: GST; chain copies: 2; dsDNA, one strand shown
Procedure, shortened: as §1

Row | Sequence | binding signal
16 | ATTACGTA | 0.44 E-score
17 | ACACGCAA | 0.477 E-score
18 | CAAGGAAA | 0.242 E-score
19 | TAACGTAA | 0.488 E-score
20 | ATTACGTG | 0.252 E-score
21 | ACGCAAAG | 0.407 E-score
22 | CTTACTTA | 0.317 E-score
23 | ATTTCCCC | 0.199 E-score
24 | GTACGTCA | 0.422 E-score
25 | CGTCAAAC | 0.198 E-score
26 | GTACGTAA | 0.337 E-score
27 | AAGTAAGT | 0.282 E-score
28 | AATGCGTG | 0.288 E-score
29 | ACGTAACG | 0.415 E-score
30 | ACGTCAAA | 0.361 E-score
31 | TGAAGAAA | 0.152 E-score
32 | CTACGTTA | 0.478 E-score
33 | AACGTAGA | 0.408 E-score
34 | ATGCGTAC | 0.292 E-score

Row | Sequence | binding signal
35 | AGACGTGA | 0.25 E-score
36 | AAATTGAC | 0.2 E-score
37 | GTAAGTCA | 0.234 E-score
38 | ACTAAGTA | 0.258 E-score
39 | GATACGTA | 0.257 E-score
40 | ACGCAAGA | 0.405 E-score
41 | AGACGCAA | 0.265 E-score
42 | ACGTAAGT | 0.35 E-score
43 | TTACGTAA | 0.484 E-score
44 | AATTACGT | 0.42 E-score
45 | CACGCAAG | 0.404 E-score
46 | TTACGGAA | 0.405 E-score
47 | ACGTAAAA | 0.436 E-score
48 | ACGTAAAG | 0.41 E-score
49 | AACGTAAA | 0.436 E-score
50 | GACGTAAC | 0.392 E-score
51 | CTTACCCC | 0.198 E-score
52 | TCACGCAA | 0.473 E-score
53 | CACGAAAG | 0.184 E-score

Target: T3, GST-VND3 NAC domain (Arabidopsis thaliana, UniProt Q9FH59 12-162)
T3 sequence: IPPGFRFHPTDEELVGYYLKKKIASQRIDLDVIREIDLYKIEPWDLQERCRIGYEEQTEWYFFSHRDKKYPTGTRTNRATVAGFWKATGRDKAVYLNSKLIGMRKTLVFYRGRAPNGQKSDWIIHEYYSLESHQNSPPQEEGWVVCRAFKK
Test: as above
Settings: protein: recombinant; tags: GST; chain copies: 2; dsDNA, one strand shown
Procedure, shortened: as §1

Row | Sequence | binding signal
54 | ATTACGTA | 0.468 E-score
55 | ACACGCAA | 0.477 E-score
56 | CAAGGAAA | 0.202 E-score
57 | TAACGTAA | 0.375 E-score
58 | ATTACGTG | 0.446 E-score
59 | ACGCAAAG | 0.374 E-score
60 | CTTACTTA | 0.209 E-score
61 | ATTTCCCC | 0.205 E-score
62 | GTACGTCA | 0.38 E-score
63 | CGTCAAAC | 0.145 E-score
64 | GTACGTAA | 0.417 E-score
65 | AAGTAAGT | 0.217 E-score
66 | AATGCGTG | 0.286 E-score
67 | ACGTAACG | 0.359 E-score
68 | ACGTCAAA | 0.252 E-score
69 | TGAAGAAA | 0.121 E-score
70 | CTACGTTA | 0.24 E-score
71 | AACGTAGA | 0.206 E-score
72 | ATGCGTAC | 0.235 E-score

Row | Sequence | binding signal
73 | AGACGTGA | 0.358 E-score
74 | AAATTGAC | 0.228 E-score
75 | GTAAGTCA | 0.19 E-score
76 | ACTAAGTA | 0.279 E-score
77 | GATACGTA | 0.405 E-score
78 | ACGCAAGA | 0.252 E-score
79 | AGACGCAA | 0.295 E-score
80 | ACGTAAGT | 0.414 E-score
81 | TTACGTAA | 0.483 E-score
82 | AATTACGT | 0.47 E-score
83 | CACGCAAG | 0.415 E-score
84 | TTACGGAA | 0.442 E-score
85 | ACGTAAAA | 0.368 E-score
86 | ACGTAAAG | 0.359 E-score
87 | AACGTAAA | 0.252 E-score
88 | GACGTAAC | 0.367 E-score
89 | CTTACCCC | 0.101 E-score
90 | TCACGCAA | 0.448 E-score
91 | CACGAAAG | 0.191 E-score
